Source: PubChem BioAssay AID1159580 (chemical genetic matrix, 2015)
In all, about 5,500 compounds went through this assay and about 2,000 (36%) were called active. Another 18% or so got no clear call; they are omitted. Rule as the data show it: active = normalized growth mostly below about 0.91 (no sharp cut-off); inconclusive = no clear call, values can overlap the other calls; inactive = mostly above about 0.92. The list shows a part of the results.

Test: chemical genetic growth profiling, strain panel (AID 1159580);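 also: tested at 20 µM; growth read once vehicle control cultures reached saturation at 30 °C; 1 = growth at the plate median or of vehicle wells; lower values mean less growth of the strain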
Details: S. cerevisiae deletion strains, growth OD
[1] = locus YAL040C, strain CLN3, stronger effect = lower value
[2] = locus YCL061C, strain MRC1 (second series), stronger effect = lower value
[3] = locus YDR150W, strain NUM1, stronger effect = lower value
[4] = locus YDR363W, strain ESC2, stronger effect = lower value
[5] = locus YER002W, strain NOP16, stronger effect = lower value
[6] = locus YJR075W, strain HOC1, stronger effect = lower value
[7] = locus YMR263W, strain SAP30, stronger effect = lower value
[8] = locus YMR307W, strain GAS1, stronger effect = lower value
[9] = locus YNL153C, strain GIM3, stronger effect = lower value
[10] = locus YNL175C, strain NOP13, stronger effect = lower value
[11] = locus YNL197C, strain WHI3, stronger effect = lower value
[12] = locus YNL224C, strain SQS1, stronger effect = lower value
[13] = locus YOR083W, strain WHI5 (second series), stronger effect = lower value
[14] = locus YAL013W, strain DEP1, stronger effect = lower value
[15] = locus YNL322C, strain KRE1, stronger effect = lower value
[16] = locus YPL241C, strain CIN2, stronger effect = lower value
[17] = locus YBR229C, strain ROT2, stronger effect = lower value
[18] = locus YDL101C, strain DUN1, stronger effect = lower value
[19] = locus YDL134C, strain PPH21, stronger effect = lower value
[20] = locus YEL061C, strain CIN8, stronger effect = lower value
[21] = locus YGR078C, strain PAC10, stronger effect = lower value
[22] = locus YHR030C, strain SLT2, stronger effect = lower value
[23] = locus YHR087W, strain rtc3, stronger effect = lower value
[24] = locus YJR043C, strain POL32, stronger effect = lower value
[25] = locus YLR039C, strain RIC1, stronger effect = lower value
[26] = locus YLR058C, strain SHM2 (second series), stronger effect = lower value
[27] = locus YLR085C, strain ARP6, stronger effect = lower value
[28] = locus YLR262C, strain YPT6, stronger effect = lower value
[29] = locus YML094W, strain GIM5, stronger effect = lower value
[30] = locus YMR219W, strain ESC1, stronger effect = lower value
[31] = locus YNL298W, strain CLA4 (second series), stronger effect = lower value
[32] = locus YNR030W, strain Alg12, stronger effect = lower value
[33] = locus YOL006C, strain TOP1, stronger effect = lower value
[34] = locus YPL055C, strain LGE1, stronger effect = lower value
[35] = locus YPR135W, strain CTF4, stronger effect = lower value
[36] = locus YJL187C, strain SWE1, stronger effect = lower value

Measured: normalized growth

O=c1oc(Cl)c(Cl)c2ccccc12
inactive: [1] 1.03 | [2] 1 | [3] 0.991 | [4] 1 | [5] 1.02 | locus YGR229C, strain SMI1, stronger effect = lower value 0.968 | [6] 0.998 | [7] 1 | [8] 1 | [10] 1.01 | [11] 1.02 | [12] 0.923 | [13] 0.915
active: [9] 0.798

NC(=S)c1ccc[n+]([C@@H]2O[C@@H](COP(=O)([O-])OP(=O)(O)OC[C@H]3O[C@@H](n4cnc5c(N)ncnc54)C(OP(=O)(O)O)[C@H]3O)C(O)C2O)c1 (some centres not stated)
inactive: [14] 1.02 | [1] 1.03 | [2] 1.01 | [4] 1 | [5] 0.999 | [7] 0.995 | [8] 1 | [10] 1 | [11] 1.03 | [12] 1 | [15] 1.02 | [13] 0.998 | [16] 1.01

Cc1ccc(S(=O)(=O)Oc2ccc(CC#N)cc2)cc1
inactive: [14] 0.998 | [17] 0.963 | [18] 1.02 | [19] 0.978 | [3] 0.995 | [20] 0.976 | [21] 1.01 | [22] 0.974 | [23] 0.953 | [24] 1.01 | [6] 0.993 | locus YKL190W, strain CNB1, stronger effect = lower value 0.945 | [25] 0.865 | [26] 0.977 | [27] 0.929 | [28] 0.845 | [29] 0.956 | [30] 0.989 | [7] 0.995 | locus YNL128W, strain TEP1, stronger effect = lower value 0.995 | [9] 1.01 | [31] 0.977 | [15] 0.978 | [32] 0.969 | [33] 0.971 | [34] 0.958 | [16] 0.979 | [35] 0.863

Cc1ccc(S(=O)(=O)Oc2cc(=O)n(C)c3ccccc23)cc1
active: [36] 0.861 | [8] 0.622
inactive: [14] 0.95 | [17] 0.967 | [18] 0.967 | [19] 0.945 | [3] 0.918 | [20] 0.972 | [21] 0.955 | [22] 0.791 | [23] 0.961 | [24] 0.961 | [6] 0.96 | [25] 0.971 | [26] 0.952 | [27] 0.838 | [28] 0.918 | [29] 0.952 | [30] 0.963 | [7] 0.903 | [9] 0.954 | [31] 0.916 | [15] 0.977 | [32] 0.909 | [33] 0.808 | [34] 0.898 | [16] 0.873 | [35] 0.666

OC[C@@H](O)C(O[C@@H]1O[C@H](CO)[C@H](O)[C@H](O)[C@H]1O)[C@H](O)[C@@H](O)CO (some centres not stated)
inactive: locus YAL021C, strain ccr4, stronger effect = lower value 0.969 | locus YAL026C, strain drs2, stronger effect = lower value 0.99 | locus YAL030W, strain snc1, stronger effect = lower value 0.986 | locus YBL061C, strain skt5, stronger effect = lower value 0.993 | locus YBR009C, strain hhf1, stronger effect = lower value 0.991 | locus YBR023C, strain chs3, stronger effect = lower value 0.984 | locus YBR171W, strain sec66, stronger effect = lower value 0.98 | locus YBR279W, strain paf1, stronger effect = lower value 0.981 | locus YCL011C, strain gbp2, stronger effect = lower value 0.995 | locus YCL016C, strain dcc1, stronger effect = lower value 0.983 | locus YCL061C, strain MRC1, stronger effect = lower value 0.994 | locus YCL069W, strain vba3, stronger effect = lower value 0.99 | locus YCR088W, strain abp1, stronger effect = lower value 0.98 | locus YDL005C, strain med2, stronger effect = lower value 0.979 | locus YDL040C, strain nat1, stronger effect = lower value 0.988 | locus YDR001C, strain nth1, stronger effect = lower value 0.99 | locus YDR069C, strain doa4, stronger effect = lower value 0.981 | locus YDR137W, strain rgp1, stronger effect = lower value 1 | locus YDR159W, strain sac3, stronger effect = lower value 0.982 | locus YDR195W, strain ref2 0.963 | locus YDR297W, strain sur2, stronger effect = lower value 0.987 | locus YDR334W, strain swr1, stronger effect = lower value 0.98 | locus YDR335W, strain msn5, stronger effect = lower value 0.987 | locus YDR392W, strain spt3, stronger effect = lower value 0.992 | locus YEL003W, strain gim4, stronger effect = lower value 1.01 | locus YEL037C, strain rad23, stronger effect = lower value 0.991 | locus YEL061C, strain CIN8 (second series), stronger effect = lower value 0.995 | locus YER015W, strain faa2, stronger effect = lower value 0.991 | locus YER016W, strain bim1, stronger effect = lower value 0.988 | locus YER111C, strain swi4, stronger effect = lower value 0.996 | locus YER155C, strain BEM2 (second series), stronger effect = lower value 0.976 | locus YFR010W, strain ubp6, stronger effect = lower value 0.975 | locus YGL167C, strain pmr1, stronger effect = lower value 0.986 | locus YGL173C, strain kem1, stronger effect = lower value 0.981 | locus YGL227W, strain vid30, stronger effect = lower value 0.99 | locus YGL240W, strain doc1, stronger effect = lower value 0.999 | locus YGL253W, strain hxk2, stronger effect = lower value 0.989 | locus YHR013C, strain ard1, stronger effect = lower value 0.989 | locus YHR027C, strain rpn1, stronger effect = lower value 1 | [22] 0.976 | locus YHR079C, strain IRE1, stronger effect = lower value 0.974 | locus YHR142W, strain chs7, stronger effect = lower value 0.983 | locus YJL092W, strain hpr5, stronger effect = lower value 0.989 | locus YJL095W, strain BCK1 (second series), stronger effect = lower value 0.98 | locus YJL095W, strain BCK1, stronger effect = lower value 1.03 | locus YJL115W, strain asf1, stronger effect = lower value 0.978 | locus YJL129C, strain trk1, stronger effect = lower value 0.985 | locus YJL154C, strain vps35, stronger effect = lower value 0.991 | locus YJL164C, strain tpk1, stronger effect = lower value 0.996 | locus YJL166W, strain qcr8, stronger effect = lower value 0.987 | [36] 0.991 | locus YJR066W, strain TOR1, stronger effect = lower value 0.926 | locus YKL160W, strain elf1, stronger effect = lower value 0.991 | locus YKR026C, strain gcn3, stronger effect = lower value 0.985 | locus YKR091W, strain srl3, stronger effect = lower value 0.983 | locus YLL001W, strain dnm1, stronger effect = lower value 1 | locus YLL026W, stronger effect = lower value 0.989 | locus YLL041C, strain sdh2, stronger effect = lower value 0.992 | locus YLR027C, strain aat2, stronger effect = lower value 0.991 | locus YLR113W, strain HOG1, stronger effect = lower value 1.04 | locus YLR221C, strain rsa3, stronger effect = lower value 0.994 | locus YLR258W, strain gsy2, stronger effect = lower value 0.989 | locus YLR262C, strain YPT6 (second series), stronger effect = lower value 1 | locus YLR320W, strain mms22, stronger effect = lower value 0.98 | locus YLR342W, strain FKS1, stronger effect = lower value 0.987 | locus YLR357W, strain rsc2, stronger effect = lower value 0.959 | locus YLR370C, strain arc18, stronger effect = lower value 0.994 | locus YLR384C, strain iki3, stronger effect = lower value 0.983 | locus YML120C, strain ndi1, stronger effect = lower value 0.995 | locus YMR058W, strain fet3, stronger effect = lower value 0.99 | locus YMR125W, strain sto1, stronger effect = lower value 0.981 | locus YMR129W, stronger effect = lower value 0.995 | locus YMR205C, strain PFK2, stronger effect = lower value 0.994 | locus YMR231W, strain pep5, stronger effect = lower value 0.967 | locus YNL071W, strain lat1, stronger effect = lower value 0.985 | locus YNL183C, strain NPR1, stronger effect = lower value 0.934 | locus YNL209W, strain ssb2, stronger effect = lower value 1.01 | locus YNL248C, strain rpa49, stronger effect = lower value 0.991 | locus YNL322C, strain KRE1 (second series), stronger effect = lower value 0.986 | locus YNR049C, strain mso1, stronger effect = lower value 0.981 | locus YOR001W, strain rrp6, stronger effect = lower value 0.989 | locus YOR070C, strain gyp1, stronger effect = lower value 0.996 | locus YOR080W, strain dia2, stronger effect = lower value 0.981 | locus YOR083W, strain WHI5, stronger effect = lower value 0.986 | locus YOR106W, strain vam3, stronger effect = lower value 0.988 | locus YOR231W, strain MKK1, stronger effect = lower value 0.976 | locus YOR265W, strain rbl2, stronger effect = lower value 1 | locus YOR270C, strain vph1, stronger effect = lower value 1.01 | locus YOR290C, strain snf2, stronger effect = lower value 0.998 | locus YPL051W, strain arl3, stronger effect = lower value 1.01 | locus YPL078C, strain atp4, stronger effect = lower value 0.997 | locus YPL106C, strain sse1, stronger effect = lower value 0.969 | locus YPL240C, strain hsp82, stronger effect = lower value 0.988 | locus YPL256C, strain CLN2, stronger effect = lower value 0.986
